# Screening data (PubChem)
# A selection: hits, their analogues and other compounds. The true share with any hit is near 2.3%.
# FBPA coupling cs: inhibits coupling enzyme system, counter-screen for aldolase hits. coupling enzyme system counterscreen, AmpLite Red fluorescence. activity change, negative = inhibition, % at 58.2 µM, hits read low. 0.67% of 290,000 active. AID 2472; in the data active = activity change below about -30%; also: % is scaled to controls: 0 for no effect and ±100 for the full control effect
#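 Coupling enzymes only (glyceraldehyde-3-phosphate) + compound, at 57.5 uM final, 10 min RT; add substrate/coupling/AmpLite Red mix, 20 min RT; fluorescence ex 525/em 598 nm. Actives flag coupling-system interference.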
# HttQ103 aggreg: reduces HttQ103-GFP aggregates in PC12 cells; PC12 HttQ103-GFP aggregates, Acumen cytometry, 40 h; Potency, µM (top dose mostly 46.1 µM), without a hit: at the highest dose activity change, negative = inhibition, usual class: inhibitors; 1.1% of 220,000 active; AID 1688; also: potency is read from the fitted curve at half-maximal effect; % is scaled to controls: 0 for no effect and ±100 for the full control effect; nearly all actives have a fitted effect of over 60% in size
#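 PC12 cells stably carrying ecdysone-inducible HTT exon 1 Q103–GFP were induced with tebufenozide (100 nM final) and treated with library compounds in titration. GFP aggregates in lysates were counted by laser scanning cytometry.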
# RGS12 GoLoco inh: inhibitors of human Gai1-RGS12 GoLoco interaction (red fluorophore). P63096. Gai1:RGS12 GoLoco peptide FP, rhodamine, 10 min. Potency, µM (top dose mostly 61.6 µM), for the others: at the highest dose activity, negative = inhibition, most hits filed as inhibitors. 0.44% of 230,000 active; active = well fitted inhibition curve with a large enough effect, not every such curve was filed as active; inactive = no such curve, though single readings can be large or run the other way; also: potency is read from the fitted curve at half-maximal effect; % is scaled to controls: 0 for no effect and ±100 for the full control effect; nearly all actives have a fitted effect of over 30% in size
# HTT cytoprotect: protects HTT-Q103 PC12 cells, measured by ATP. PC12 HTT-Q103 induced, cytoprotection, ATP luminescence, 40 h. Potency, µM (highest dose often 56.4 µM), for inactives: cytoprotection (ATP increase), hits mostly activators. 0.14% of 230,000 active. AID 1471; also: potency is read from the fitted curve at half-maximal effect; % of control where 0% means no effect; nearly all actives have a fitted effect of over 45% in size
#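 Stable PC12 Q103-GFP cells in serum-supplemented, phenol red-free DMEM; induction by tebufenozide at 100 nM final; compound dose series; cell viability quantified luminescently from ATP.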
# VDR inhibitor: blocks the human vitamin D receptor | Potency, µM, without a hit: max response, negative = inhibition, hits mostly inhibitors | 0.93% of 400,000 active | VDR-SRC2-3 peptide fluorescence polarization, 2 h | P11473; also: potency is read from the fitted curve at half-maximal effect; % is scaled to controls: 0 for no effect and ±100 for the full control effect
# Target sequence (P11473 whole entry, looked up): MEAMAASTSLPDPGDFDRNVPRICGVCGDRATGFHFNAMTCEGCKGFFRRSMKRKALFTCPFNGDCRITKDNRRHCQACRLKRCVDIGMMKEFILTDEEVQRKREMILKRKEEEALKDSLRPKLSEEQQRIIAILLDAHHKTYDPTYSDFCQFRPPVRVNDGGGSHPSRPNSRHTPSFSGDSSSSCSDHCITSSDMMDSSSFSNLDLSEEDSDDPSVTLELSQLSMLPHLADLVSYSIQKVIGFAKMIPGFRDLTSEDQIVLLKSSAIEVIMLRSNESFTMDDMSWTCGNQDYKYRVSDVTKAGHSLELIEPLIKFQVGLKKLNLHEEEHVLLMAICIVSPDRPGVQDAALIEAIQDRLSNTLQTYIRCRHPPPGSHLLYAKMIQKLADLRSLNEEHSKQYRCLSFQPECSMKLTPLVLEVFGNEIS
#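 FP read-out; VDR + SRC2-3 coactivator peptide; 23 nl compound by pintool; 2 h RT incubation; reagents held at 4 deg C, protected from light.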
# KDM4E inh: JMJD2E (human) inhibition | Potency, µM (titrated, usually from 57.1 µM), for inactives: at the highest dose activity change, negative = inhibition, actives largely listed as inhibitors | AID 2147 | B2RXH2 | JMJD2E catalytic domain, FDH-coupled NADH fluorescence (FDH is formaldehyde dehydrogenase) | 1.6% of 230,000 active; active = well fitted inhibition curve with a large enough effect, not every such curve was filed as active; inconclusive = small, poorly fitted or top-dose-only effect, or another doubt; inactive = no such curve, though single readings can be large or run the other way;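 also: potency is read from the fitted curve at half-maximal effect; 0% = wells with enzyme and -100% = buffer wells without enzyme; nearly all actives have a fitted effect of over 50% in size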
# Target sequence (B2RXH2 1-337 limits assumed): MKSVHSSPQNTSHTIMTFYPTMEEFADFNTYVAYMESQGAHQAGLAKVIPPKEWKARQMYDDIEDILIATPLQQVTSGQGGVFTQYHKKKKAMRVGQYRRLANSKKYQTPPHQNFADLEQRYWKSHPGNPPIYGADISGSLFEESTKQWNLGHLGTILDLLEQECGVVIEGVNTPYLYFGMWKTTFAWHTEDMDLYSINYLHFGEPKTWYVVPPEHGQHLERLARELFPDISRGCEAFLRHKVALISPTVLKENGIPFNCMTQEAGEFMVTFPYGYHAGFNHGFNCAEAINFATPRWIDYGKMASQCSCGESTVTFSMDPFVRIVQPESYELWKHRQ
# Starred values were filed as active, the others as inactive; u = inconclusive; x = no result given; ! = repeats disagree; [ ] = another dose, or the depositor's remark. Unless noted, calls follow the shape of the dose curve; as a rule, active = well fitted curve in the direction sought with a large enough effect; inconclusive = small, poorly fitted or top-dose-only effect, or another doubt; inactive = no such curve, though single readings can be large; an effect the other way counts as inactive or inconclusive.
SMILES,FBPA coupling cs,HttQ103 aggreg,RGS12 GoLoco inh,HTT cytoprotect,VDR inhibitor,KDM4E inh
COC(=O)CCCC1=CC2=CC(=O)C(C)(OC(=O)c3cccs3)C(=O)C2=CN1c1ccccc1 (centres undefined),-11,x,0%[14.2 µM],-16%[10 µM],-3%,u
COc1ccc2c(c1)c1ccccc1n2C,8,13µM*,-8%,0%[10 µM],42%,u
Cc1c(C(=O)N/N=C/C(C)C)[nH]c2ccc([N+](=O)[O-])cc12,12,7.1µM*,10%,0%[1.9 µM],3%,2%
Cc1ccc(C)c(N(CC(=O)Nc2ccccc2C(=O)NCc2ccco2)S(=O)(=O)c2ccccc2)c1,-6,29%,11%,7%[10 µM],0%,4µM*
Cc1ccc(C2CC(=O)Oc3ccc(O)cc32)cc1 (centres undefined),-2,x,-1%[88.7 µM],-76%[96.6 µM],-22%,x
O=C(Nc1sc2c(c1C(=O)O)CCC2)c1ccccc1,-21,12%,-2%,-33%,8%,-4%
Cc1cc(=O)n(CCCO)c(O)c1C#N,-38*,4%,-6%,-24%,8%,u
CCOc1cccc(CNn2cnnc2)c1OCc1ccccc1Cl,-2,9%,6%,-10%,-10%,4%
CC1=C(C(=O)Nc2ccc(C(=O)NC(C)c3ccccc3)cc2)SCCO1 (centres undefined),1,x,x,x,8%,x
O=C(N/N=C/c1cccs1)c1[nH]ncc1Br,13,x,x,x,2%,x
COc1ccc(CNC(=O)c2sc3nc4c(c(C(F)(F)F)c3c2N)CCC4)cc1OC,0,-2%,-9%,x,40µM*,4%
O=[N+]([O-])c1ccccc1Oc1ccccc1Cl,-8,-10%,2%,-11%[10 µM],8%,1%
C#CC[N+](C)(C)CCCCCCCCCC,5,u,3%,-7%[10 µM],16%,6%
O=C(c1ccco1)N1CCN(C(=O)C(Sc2ccccc2)c2ccccc2)CC1 (centres undefined),14,10µM*,15%,-8%[0.074 µM],-13%,10%
CCc1cccc(NC(=O)CSC2=NS(=O)(=O)c3ccccc32)c1,5,-11%,-32%,-22%,13µM*,4%
COc1ccc(CCNCC(O)c2ccccc2)cc1 (centres undefined),-1,1%[9.22 µM],3%,-23%[10 µM],11%,7.9µM*
N#CC1=C(N)Oc2ccc3ccc(O)cc3c2C1c1ccsc1 (centres undefined),-4,17%,13µM*,0%[1.9 µM],-20%,-4%
c1ccc(Nc2ncncc2-c2ccoc2)cc1,-4,x,-2%,-9%,56µM*,x
CCCCCc1c2c(cc(O)c1C(=O)O)OC(=O)c1c(cc(OC)cc1C(=O)CCCC)O2,3,-2%[9.22 µM],7%,20%[10 µM],79µM*,-3%
CCOC(=O)c1c(NC(=O)C(C)Oc2ccc(Cl)c(C)c2)sc2c1CCCC2 (centres undefined),x,x,x,x,79µM*,x
N=C(N)c1ccc(N)cc1,x,x,4%,10%[1.9 µM],-7%,0%
COC(=O)c1ccc(C(=O)Nc2ccc(N)cc2N)cc1,-34*,3%,22%,-13%,18%,-29%
Cn1c(=NC(=O)c2ccc(S(=O)(=O)N3CCCC3)cc2)sc2cc(F)ccc21,x,x,x,x,1%,x
COc1ccc2c(c1OC)C(=O)N1c3ccccc3N=C(c3ccc([N+](=O)[O-])cc3)CC21 (centres undefined),-10,-9%,-7%,-11%[10 µM],89µM*,4%
O=C(N/N=C/C=C\c1ccco1)c1ccccn1,-26,20%[9.22 µM],-1%,-18%[10 µM],79µM*,u
SMILES,FBPA coupling cs,HttQ103 aggreg,RGS12 GoLoco inh,HTT cytoprotect,VDR inhibitor,KDM4E inh
O=C1N/C(=N\N=C\c2cccs2)SC1Cc1cccc(Cl)c1Cl (centres undefined),1,11µM*,3%,u,-23%,0%
COc1ccc(-n2c(=O)cnc3cnc(OC)nc32)cc1,3,x,2%,-70%,3%,x
COc1cccc(NC2C=CS(=O)(=O)C2)c1 (centres undefined),1,-11%,-7%,-2%[10 µM],8%,-9%
Cc1ccc(S(=O)(=O)N2CCN(C(=O)NCc3ccc(C(=O)O)cc3)CC2)cc1,0,x,x,x,7%,x
CCn1c(=S)[nH]c2c(=O)n(C)c(=O)n(C)c21,x,x,x,x,50µM*,x
CCOC(=O)c1c(C)[nH]sc1=S,-2,12%,-8%,-13%,-19%,u
COC(=O)C1=C(C)OC(N)=C(C#N)C1c1cc2cccc(C)c2nc1Cl (centres undefined),-2,9%[9.22 µM],9%,u,x,u
COC(=O)C1(C)C=C2C(=C(c3ccccc3)C(=O)C2C)CN1 (centres undefined),-5,x,2%,-37%,x,-21%
COc1cc(OC)c2c(c1)OC(=O)CC2c1ccccc1OC (centres undefined),5,x,-3%[88.7 µM],29%,0%,x
O=C(Nc1nc(-c2ccccn2)cs1)c1cc(S(=O)(=O)N2CCOCC2)ccc1F,x,x,x,x,29%,x
Cc1ccccc1OCC(=O)NCC(=O)N/N=C/c1cccc([N+](=O)[O-])c1,-2,5%[9.22 µM],2%,-6%,x,9%
Fc1ccc(CN(Cc2ccccc2)C(c2cccs2)c2nnnn2C2CCCCC2)cc1 (centres undefined),0,25µM*,3%,-2%,3%,-5%
O=C(O)c1ccc(/C=C2\SC(=S)N(Nc3ccccc3)C2=O)cc1,13,-7%[9.22 µM],1%,-9%[10 µM],u,-4%
O=C1NC(=S)NC1=Cc1ccco1,x,x,x,x,28µM*,x
COc1ccc(CNC(=O)c2cc3ccccn3n2)cc1OC,x,x,x,x,7%,x
Cc1cccc(C)c1NC(=O)CSCC(=O)c1ccc(O)c(O)c1,3,u,7%,-44%,u,28µM*
Cc1ccc(Nc2c(-c3ccc(C)o3)nc3cnccn23)cc1,1,5%,-13%,-26%,71µM*,u
Cc1ccc(NCc2ccc(O)c3ncccc23)cc1,-9,-37%[9.22 µM],-23%,u,u,-2%
CCCCN(C)c1nc(-c2ccco2)c2c(c1C#N)CC(C)(C)OC2,4,17%,9%,3%,20µM*,u
Cc1nc([N+](=O)[O-])cn1-c1nc2ccccn2c1[N+](=O)[O-],3,-7%[9.22 µM],5%[14.2 µM],u,-16%,-2%
CCOC(=O)N1CCC(Nc2nc3ccccc3nc2NS(=O)(=O)c2ccc(Cl)cc2)CC1,12,11µM*,14%,-8%[0.074 µM],u,u
COc1ccc(OCC(=O)NNc2c3ccccc3nc3ccccc23)cc1,1,11µM*,-2%,22%[10 µM],-27%,u
